Assay results from PubChem BioAssay AID1159580 (chemical genetic matrix, 2015).
Hit rate of the full screen: of about 5,500 compounds, about 2,000 (36%) were called active. Another 18% or so got no clear call; they are omitted. No stated cut-off is given here; in the data, active means normalized growth mostly below about 0.91 (no sharp cut-off); inconclusive means no clear call, values can overlap the other calls; inactive means mostly above about 0.92. Some of the results follow.

Test: chemical genetic growth profiling, strain panel (AID 1159580);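 further: tested at 20 µM; growth read once vehicle control cultures reached saturation at 30 °C; 1 = growth at the plate median or of vehicle wells; lower values mean less growth of the strain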
Conditions: S. cerevisiae deletion strains, growth OD

Measured: normalized growth

CC1=CCCC2C1(C)CCC(C)C2(C)CC/C(C)=C/C[n+]1cn(C)c2c(N)ncnc21 (centres undefined)
active: locus YAL026C, strain drs2, hits give low values 0.838 | locus YDR137W, strain rgp1, hits give low values 1.17 [resistant] | locus YDR392W, strain spt3, hits give low values 0.452 | locus YER155C, strain BEM2 (second series), hits give low values 0.644 | locus YNL071W, strain lat1, hits give low values 0.863 | locus YOR290C, strain snf2, hits give low values 0.844
inactive: locus YAL021C, strain ccr4, hits give low values 0.944 | locus YAL030W, strain snc1, hits give low values 0.986 | locus YBL061C, strain skt5, hits give low values 1.01 | locus YBR009C, strain hhf1, hits give low values 0.928 | locus YBR023C, strain chs3, hits give low values 0.978 | locus YBR171W, strain sec66, hits give low values 0.977 | locus YBR231C, strain swc5, hits give low values 0.973 | locus YBR279W, strain paf1, hits give low values 0.96 | locus YCL011C, strain gbp2, hits give low values 0.943 | locus YCL016C, strain dcc1, hits give low values 0.932 | locus YCL069W, strain vba3, hits give low values 0.961 | locus YCR088W, strain abp1, hits give low values 0.991 | locus YDL005C, strain med2, hits give low values 0.984 | locus YDL040C, strain nat1, hits give low values 0.991 | locus YDR001C, strain nth1, hits give low values 0.976 | locus YDR069C, strain doa4, hits give low values 1.01 | locus YDR159W, strain sac3, hits give low values 1.06 | locus YDR195W, strain ref2 0.992 | locus YDR297W, strain sur2, hits give low values 0.996 | locus YDR334W, strain swr1, hits give low values 0.988 | locus YDR335W, strain msn5, hits give low values 0.955 | locus YEL003W, strain gim4, hits give low values 0.955 | locus YEL037C, strain rad23, hits give low values 0.987 | locus YEL061C, strain CIN8 (second series), hits give low values 0.976 | locus YER015W, strain faa2, hits give low values 0.963 | locus YER016W, strain bim1, hits give low values 0.994 | locus YER111C, strain swi4, hits give low values 0.984 | locus YFR010W, strain ubp6, hits give low values 0.996 | locus YGL167C, strain pmr1, hits give low values 0.976 | locus YGL173C, strain kem1, hits give low values 0.993 | locus YGL227W, strain vid30, hits give low values 0.985 | locus YGL240W, strain doc1, hits give low values 0.971 | locus YGL253W, strain hxk2, hits give low values 0.976 | locus YHR013C, strain ard1, hits give low values 0.917 | locus YHR027C, strain rpn1, hits give low values 1 | locus YHR030C, strain SLT2, hits give low values 0.946 | locus YHR079C, strain IRE1, hits give low values 0.951 | locus YHR142W, strain chs7, hits give low values 0.881 | locus YJL092W, strain hpr5, hits give low values 0.982 | locus YJL095W, strain BCK1 (second series), hits give low values 1.01 | locus YJL095W, strain BCK1, hits give low values 0.971 | locus YJL115W, strain asf1, hits give low values 0.978 | locus YJL129C, strain trk1, hits give low values 1 | locus YJL154C, strain vps35, hits give low values 0.983 | locus YJL164C, strain tpk1, hits give low values 0.935 | locus YJL166W, strain qcr8, hits give low values 0.963 | locus YJL187C, strain SWE1, hits give low values 0.991 | locus YJR066W, strain TOR1, hits give low values 0.94 | locus YKL160W, strain elf1, hits give low values 0.929 | locus YKR026C, strain gcn3, hits give low values 1.01 | locus YKR091W, strain srl3, hits give low values 0.977 | locus YLL001W, strain dnm1, hits give low values 0.908 | locus YLL026W, hits give low values 0.984 | locus YLL041C, strain sdh2, hits give low values 0.987 | locus YLR027C, strain aat2, hits give low values 0.986 | locus YLR113W, strain HOG1, hits give low values 0.891 | locus YLR221C, strain rsa3, hits give low values 1.02 | locus YLR258W, strain gsy2, hits give low values 0.969 | locus YLR262C, strain YPT6 (second series), hits give low values 1.03 | locus YLR320W, strain mms22, hits give low values 1 | locus YLR342W, strain FKS1, hits give low values 0.919 | locus YLR357W, strain rsc2, hits give low values 0.929 | locus YLR370C, strain arc18, hits give low values 0.961 | locus YLR384C, strain iki3, hits give low values 0.995 | locus YML120C, strain ndi1, hits give low values 0.931 | locus YMR058W, strain fet3, hits give low values 0.982 | locus YMR125W, strain sto1, hits give low values 0.936 | locus YMR129W, hits give low values 0.995 | locus YMR205C, strain PFK2, hits give low values 0.925 | locus YMR231W, strain pep5, hits give low values 1.02 | locus YNL183C, strain NPR1, hits give low values 0.968 | locus YNL209W, strain ssb2, hits give low values 0.932 | locus YNL248C, strain rpa49, hits give low values 0.98 | locus YNL322C, strain KRE1 (second series), hits give low values 0.996 | locus YNR049C, strain mso1, hits give low values 0.992 | locus YOR001W, strain rrp6, hits give low values 1.01 | locus YOR070C, strain gyp1, hits give low values 0.988 | locus YOR080W, strain dia2, hits give low values 1 | locus YOR083W, strain WHI5, hits give low values 0.908 | locus YOR106W, strain vam3, hits give low values 0.883 | locus YOR231W, strain MKK1, hits give low values 0.937 | locus YOR265W, strain rbl2, hits give low values 0.981 | locus YOR270C, strain vph1, hits give low values 0.95 | locus YPL051W, strain arl3, hits give low values 0.942 | locus YPL078C, strain atp4, hits give low values 0.896 | locus YPL106C, strain sse1, hits give low values 0.973 | locus YPL240C, strain hsp82, hits give low values 0.996 | locus YPL256C, strain CLN2, hits give low values 0.939
